{"source": "PubChem BioAssay AID743312", "about": "(Broad Institute, 2014)", "note": "Entries with a potency or affinity are not part of this list. The source made the active and inactive calls. The rule behind the calls is not given here."}
{"test": "A549 cell cytotoxicity, dose response, cytotoxicity control, plate reader, dry powder, set 6 (AID 743312)", "conditions": "series mostly up to 26 µM"}
{"smiles": "CCc1nc2ccccc2n1CCOc1ccccc1", "outcome": "inactive"}
{"smiles": "OCc1nc2ccccc2n1CCOc1ccccc1", "outcome": "inactive"}
{"smiles": "CC(C)Oc1cccc(OCCn2cnc3ccccc32)c1", "outcome": "inactive"}
{"smiles": "CS(=O)(=O)c1ccc(OCCn2cnc3ccccc32)cc1", "outcome": "inactive"}
{"smiles": "Cc1cccc(OCCn2c(=S)[nH]c3c(F)cccc32)c1", "outcome": "inactive"}
{"smiles": "Cc1ccc(OCCn2cnc3cc(C)c(C)cc32)cc1", "outcome": "inactive"}
{"smiles": "CSc1nc2ccccc2n1CCOc1cc(C)ccc1C(C)C", "outcome": "inactive"}
{"smiles": "Clc1ccccc1OCCn1cnc2ccccc21", "outcome": "inactive"}
{"smiles": "Cc1cccc(OCCn2c(=S)[nH]c3cc(F)ccc32)c1", "outcome": "inactive"}
{"smiles": "Cc1ccc(OCCn2cnc3ccccc32)c(C)c1", "outcome": "inactive"}
{"smiles": "Clc1ccc(OCCn2cnc3ccccc32)cc1", "outcome": "inactive"}
{"smiles": "COc1ccccc1OCCn1c(=S)[nH]c2ccccc21", "outcome": "inactive"}
{"smiles": "COc1ccccc1OCCn1c(SC)nc2ccccc21", "outcome": "inactive"}
{"smiles": "O=S(=O)(c1ccc(OCCn2cnc3ccccc32)cc1)N1CCOCC1", "outcome": "inactive"}
{"smiles": "Clc1ccc(OCCn2cnc3ccccc32)c(Cl)c1", "outcome": "inactive"}
{"smiles": "CSc1nc2ccccc2n1CCOc1ccc(C)cc1", "outcome": "inactive"}
{"smiles": "Fc1cccc2c1[nH]c(=S)n2CCOc1ccccc1", "outcome": "inactive"}
{"smiles": "c1ccc2c(c1)ncn2CCOc1ccc2c(c1)CCC2", "outcome": "inactive"}
{"smiles": "CCSc1nc2ccccc2n1CCOc1ccccc1", "outcome": "inactive"}
{"smiles": "Fc1ccc2c(c1)[nH]c(=S)n2CCOc1ccccc1", "outcome": "inactive"}
{"smiles": "COCc1nc2ccccc2n1CCOc1ccc(C(C)(C)C)cc1", "outcome": "inactive"}
